Experiment [1] can be described thus: Primary fluorescence-based thiol-reactive (MSTI) qHTS assay for identification of artifact compounds. (AID 1845221). Also: nearly all actives have a fitted effect of over 65% in size. Also: potency is read from the fitted curve at half-maximal effect.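 As to activity change, negative = thiol reactive: series mostly up to about 54 µM; thiol-reactive compounds lower the probe fluorescence signal.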 The method in brief: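 Curve-fitted percent inhibition (4-parameter Hill) derived from fluorescence, Ex 525/Em 598 nm, scaled with Acetyl-MSTI and MSTI; 1 h incubation at room temperature.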
For experiment [2], the system named is Nanoluciferase (engineered Oplophorus gracilirostris luciferase). The experiment in a line: Primary Nanoluciferase (NLuc) qHTS assay for identification of artifact compounds. (AID 1845222).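 Also: NLuc secreted into diluted conditioned medium of S16 cells; series mostly up to about 54 µM; 0% = DMSO and -100% = no enzyme.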 In short, it runs like this: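 NLuc from S16 cell medium (1:55) plus test compounds, 15 min, room temperature. Luminescence after Nano-Glo (1:100) addition, 5 min.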
Experiment [3] is described as follows: Primary redox qHTS assay for identification of artifact compounds. (AID 1845223).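 Also: 0% = DMSO and 100% = reference compound.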 The method in brief:
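Amplex Red (25 uM) and HRP (250 mU/mL) in HBSS, with compounds for 15 min, then 250 uM DTT for 30 min, room temperature, dark. Fluorescence 525/598 nm read; normalized to DMSO and 10 uM DA3003; Hill fit.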

Unmarked numbers belong to inactive results. Records with an inconclusive call do not appear. Activity calls are given as the source filed them. Calls follow the shape of the dose curve; as a rule, active = well fitted curve in the direction sought with a large enough effect; inconclusive = small, poorly fitted or top-dose-only effect, or another doubt; inactive = no such curve, though single readings can be large; an effect the other way counts as inactive or inconclusive.

Consider `NC1CCC(N[C@@H]2C[C@H]2c2ccccc2)CC1` (some centres not stated), for which the Potency result in experiment [1], in experiment [2] and in experiment [3] was “inactive” in each case.

As to `COC(=O)C1=CO[C@@H](O[C@@H]2O[C@H](CO)[C@@H](O)[C@H](O)[C@H]2O)[C@@H]2[C@@](C)(O)[C@@H](O)C[C@]12O`, the Potency result in experiment [1], in experiment [2] and in experiment [3] was “inactive” each time.

Take `O=C(/C=C/c1ccc(O)c(O)c1)OCc1ccccc1O[C@@H]1O[C@H](CO)[C@@H](O)[C@H](O)[C@H]1O`: in experiment [1], the Potency was 0.922 µM (active). For the same compound, the Potency result in experiment [2] and in experiment [3] was “inactive” each time.

Turning to `C=C(C(=O)OC)C1CCC2(C)C(O[C@@H]3O[C@H](CO)[C@@H](O)[C@H](O)[C@H]3O)CC(=O)C(C)C2C1O` (some centres not stated), the Potency in experiment [1] is 4.12 µM (active). Also, the Potency result in experiment [2] and in experiment [3] was “inactive” in each case.

Take `CCCC1=CC2=C(CO1)C(=O)C(C)(OC(=O)c1c(C)cc(OC)cc1O)C(O)C2` (configuration not stated): the Potency entry in experiment [1], in experiment [2] and in experiment [3] was “inactive” throughout.

With `CC[C@H](/C=C/[C@@H](C)[C@H]1CC[C@H]2[C@@H]3CC=C4C[C@@H](O)CC[C@]4(C)[C@H]3CC[C@]12C)C(C)C`, in experiment [1], the activity change, negative = thiol reactive was -7.95% [at 6.41 µM]. Besides, the activity, negative = inhibition in experiment [2] was 1.22% [at 6.45 µM]. In addition, the redox activity (% of DA3003) in experiment [3] is -0.124% [at 6.41 µM].

Turning to `CC1(C)CC2C3=CCC4C5(C)CCC(OC6OC(C(=O)O)C(O)C(O)C6OC6OC(CO)C(O)C(O)C6OC6OC(CO)C(O)C(O)C6O)C(C)(CO)C5CCC4(C)C3(C)CCC2(C)C(OC2OCC(O)C(OC3OC(CO)C(O)C(O)C3O)C2O)C1O` (configuration not stated), the activity change, negative = thiol reactive in experiment [1] is 89.2% [at 11.5 µM]. Moreover, the activity, negative = inhibition in experiment [2] is 2.9% [at 11.6 µM]. The redox activity (% of DA3003) in experiment [3] was 10.1% [at 11.5 µM].

For the compound `CC(C)C1=CCC(C)(O)C(OC2OC(CO)C(O)C(O)C2O)C1` (configuration not stated), the Potency in experiment [1] was 2.33 µM (active). For the same compound, the Potency result in experiment [2] and in experiment [3] was “inactive” throughout.

As for `CC1(C)CCC(C)(C)c2cc3c(cc21)Sc1ccccc1N=C3c1ccc(C(=O)O)cc1`, the Potency entry in experiment [1], in experiment [2] and in experiment [3] was “inactive” throughout.

In the case of `CC(C#N)C(C)O[C@@H]1O[C@H](CO)[C@@H](O)[C@H](O)[C@H]1O` (some centres not stated), the Potency in experiment [1] was 26.7 µM (active). Moreover, the Potency result in experiment [2] and in experiment [3] was “inactive” in each case.

As for `COc1cc(C2c3cc(O)c(OC)cc3CC(CO)C2CO)ccc1O` (configuration not stated), in experiment [1], the Potency is 8.26 µM (active). For the same compound, the Potency result in experiment [2] and in experiment [3] was “inactive” throughout.

Consider `C[C@]1(O)CC[C@@H]2C(C(=O)O)=CO[C@@H](O[C@@H]3O[C@H](COC(=O)c4ccc(O)cc4)[C@@H](O)[C@H](O)[C@H]3O)[C@@H]21`, for which the Potency in experiment [1] is 10.3 µM (active). Besides, the Potency entry in experiment [2] and in experiment [3] was “inactive” throughout.

For the compound `CC1CCC2(C(=O)OC3OC(COC4OC(CO)C(O)C(O)C4O)C(O)C(O)C3O)CCC3(C)C(=CCC4C5(C)CCC(O)C(C)(C(=O)O)C5CCC43C)C2C1(C)O` (configuration not stated), in experiment [1], the activity change, negative = thiol reactive is 18.5% [at 11.5 µM]. Further, the activity, negative = inhibition in experiment [2] is 3.18% [at 11.6 µM]. Also, the redox activity (% of DA3003) in experiment [3] was 2.59% [at 11.5 µM].

Consider `C=C1C[C@]23C[C@H]1CC[C@H]2[C@]1(C)CCC[C@@]2(CO)C(=O)O[C@H]([C@H]21)[C@@H]3O`, for which the Potency result in experiment [1], in experiment [2] and in experiment [3] was “inactive” throughout.

With `Cc1nnc(C(C)C)n1C1CC2CCC(C1)N2CCC(NC(=O)C1CCC(F)(F)CC1)c1ccccc1` (configuration not stated), the Potency result in experiment [1], in experiment [2] and in experiment [3] was “inactive” in each case.

For the compound `CCOC(=O)c1ccnc(CNCC(=O)N(CC)CCN(C)C)c1`, the Potency result in experiment [1], in experiment [2] and in experiment [3] was “inactive” throughout.

Consider `CCNC(=O)CCC/C=C\C[C@@H]1[C@@H](/C=C/C(O)CCc2ccccc2)[C@@H](O)C[C@@H]1O` (some centres not stated), for which the Potency entry in experiment [1], in experiment [2] and in experiment [3] was “inactive” in each case.

In the case of `O=C(OCC12OC1C=CC(OC(=O)c1ccccc1)C2O)c1ccccc1` (configuration not stated), the Potency entry in experiment [1], in experiment [2] and in experiment [3] was “inactive” throughout.

With `CC(C)=CCC/C(C)=C/CC/C(C)=C/CC[C@]1(C)CCc2cc(O)cc(C)c2O1`, the Potency result in experiment [1], in experiment [2] and in experiment [3] was “inactive” throughout.

Regarding `CC1=C(C)C(=O)OC(C(C)C2C(O)CC3C4C5OC5C5(O)CC(OC6OC(CO)C(O)C(O)C6O)CC(O)C5(C)C4CCC32C)C1` (configuration not stated), the Potency entry in experiment [1], in experiment [2] and in experiment [3] was “inactive” each time.

Regarding `COC(=O)C1=C[C@@H](O)[C@@H](O)[C@H](O[C@@H]2O[C@H](COC(=O)/C=C/c3ccccc3)[C@@H](O)[C@H](O)[C@H]2O)C1`, the Potency entry in experiment [1], in experiment [2] and in experiment [3] was “inactive” in each case.

Regarding `O=C(O[C@H]1[C@@H]2C[C@@H]3OC[C@@](O)([C@H]2[C@H](O[C@@H]2O[C@H](CO)[C@@H](O)[C@H](O)[C@H]2O)O3)[C@@H]1O)c1ccccc1`, the Potency in experiment [1] is 5.19 µM (active). In addition, the Potency entry in experiment [2] and in experiment [3] was “inactive” each time.

With `N[C@H]1C[C@H]1c1ccc(-c2cccc(O)c2)cc1`, the Potency result in experiment [1], in experiment [2] and in experiment [3] was “inactive” in each case.

As for `CC(=O)O[C@@]1(C)C[C@@H](O)[C@]2(O)C=CO[C@@H](O[C@@H]3O[C@H](CO)[C@@H](O)[C@H](O)[C@H]3O)[C@@H]21`, the Potency entry in experiment [1], in experiment [2] and in experiment [3] was “inactive” each time.

The record behind these values is PubChem BioAssay (NCATS).
